Only some compounds are listed: those with a hit (about 11% of all), similar ones and a draw of the others.
HttQ103 aggreg: qHTS Multiplex Assay to Identify Dual Action Probes in a Cell Model of Huntington: Aggregate Formation (GFP); Potency, µM (highest dose often 46.1 µM), for inactives: top-dose activity change, negative = inhibition, actives largely listed as inhibitors; AID 1688, 2009; 220,000 tested, 1.1% active; PC12 HttQ103-GFP aggregates, Acumen cytometry, 40 h; also: potency is read from the fitted curve at half-maximal effect; % is scaled to controls: 0 for no effect and ±100 for the full control effect; nearly all actives have a fitted effect of over 60% in size
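Quantitative HTS on tebufenozide-induced (100 nM) PC12 cells stably expressing polyQ103 Huntingtin exon 1–GFP. Reduction of bright GFP aggregates, detected by laser scanning cytometry after lysis, identified actives across the titration.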
CBFb-RUNX1 inh: qHTS Assay for Compounds Blocking the Interaction Between CBF-beta and RUNX1 for the Treatment of Acute Myeloid Leukemia. Potency, µM (titrated, usually from 59.8 µM), without a hit: top-dose activity, negative = inhibition, hits mostly inhibitors. AID 1477, 2009. AlphaScreen CBFb-His/RUNX1-biotin binding, biochemical. 230,000 tested, under 10 active. Runt-related transcription factor 1 (Homo sapiens) + Core-binding factor subunit beta …; also: % of control where 0% means no effect
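Interaction loss through any mechanism counts as activity. Pre-formed complex of His-CBF-beta and biotin-RUNX1 (30 nM apiece) is incubated with compound 15 min, then with 50 ng nickel and 50 ng streptavidin beads for 90 min before AlphaScreen detection.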
ALDH1A1 inh: qHTS Assay for Inhibitors of Aldehyde Dehydrogenase 1 (ALDH1A1); Aldehyde dehydrogenase 1A1 (Homo sapiens), P00352; AID 1030, 2008; 220,000 tested, 7.3% active; Potency, µM (doses to about 75.3 µM), for the others: at the top dose activity, negative = inhibition, hits mostly inhibitors; Purified ALDH1A1, NADH fluorescence, propionaldehyde substrate; active = well fitted inhibition curve with a large enough effect, not every such curve was filed as active; inconclusive = small, poorly fitted or top-dose-only effect, or another doubt; inactive = no such curve, though single readings can be large or run the other way;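 also: potency is read from the fitted curve at half-maximal effect; plate controls were no enzyme wells and a reference inhibitor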
HTT ATP protect: qHTS Multiplex Assay to Identify Dual Action Probes in a Cell Model of Huntington: Cytoprotection (ATP) | AID 1471, 2008 | Potency, µM (series often up to 56.4 µM), for inactives: cytoprotection (ATP increase), hits mostly activators | PC12 HTT-Q103 induced, cytoprotection, ATP luminescence, 40 h | 230,000 tested, 0.14% active; also: potency is read from the fitted curve at half-maximal effect; % of control where 0% means no effect; nearly all actives have a fitted effect of over 45% in size
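Huntington model: PC12 line, ecdysone-inducible HTTQ103 exon1–GFP, tebufenozide 100 nM. Test articles in a dose series. Endpoint luminescence from cellular ATP.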
HPGD block: qHTS Assay for Inhibitors of HPGD (15-Hydroxyprostaglandin Dehydrogenase). purified HPGD, NADH fluorescence kinetic, PGE2 substrate. Potency, µM, inactives show top-dose activity change, negative = inhibition, hits mostly inhibitors. 150,000 tested, 4.3% active. AID 894, 2007; active = well fitted inhibition curve with a large enough effect, not every such curve was filed as active; inconclusive = small, poorly fitted or top-dose-only effect, or another doubt; inactive = no such curve, though single readings can be large or run the other way; also: potency is read from the fitted curve at half-maximal effect; % is scaled to controls: 0 for no effect and ±100 for the full control effect
Target sequence (P15428 whole entry, looked up): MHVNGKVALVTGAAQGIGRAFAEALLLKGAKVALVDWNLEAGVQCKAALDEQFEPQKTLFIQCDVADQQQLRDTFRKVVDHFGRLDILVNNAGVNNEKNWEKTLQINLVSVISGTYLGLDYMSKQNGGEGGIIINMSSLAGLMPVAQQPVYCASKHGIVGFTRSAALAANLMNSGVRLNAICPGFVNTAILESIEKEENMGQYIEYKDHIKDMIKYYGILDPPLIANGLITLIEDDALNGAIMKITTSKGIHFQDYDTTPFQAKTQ
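NADH formation kinetics: reaction with 30 uM PGE2 and 1 mM NAD+ (final), 20 nM enzyme, Tris-HCl pH 8 with Tween 20, after 15 min compound preincubation at room temperature. Fluorescence change, last versus first of five reads.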
PNC inhibitor: High Content Assay for Compounds that inhibit the Assembly of the Perinucleolar Compartment; PC3M PTB-GFP, PNC prevalence imaging, 16 h; hits give low values; activity change (PNC), negative = inhibition, % at 10 µM; 140,000 tested, 3.1% active; AID 2417, 2010;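 active = readout at or below -70, meaning at least 70% loss of cells showing the perinucleolar compartment, a nuclear body marking cancer cells; inconclusive = readout between -30 and a set limit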;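 also: plate controls were DMSO wells for no effect and camptothecin positive control wells for full effect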
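Compounds are pinned in duplicate onto adhered PC3M cells stably expressing GFP-tagged PTB and incubated 16 h at 37 C. Cells are then fixed, nuclei stained with Hoechst, and PNC-positive cells counted.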
Starred values were filed as active, the others as inactive; i = inactive; ? = inconclusive; nt = not tested or not shown; [ ] = remark or other dose. Unless noted, calls follow the shape of the dose curve; as a rule, active = well fitted curve in the direction sought with a large enough effect; inconclusive = small, poorly fitted or top-dose-only effect, or another doubt; inactive = no such curve, though single readings can be large; an effect the other way counts as inactive or inconclusive.

SMILES	HttQ103 aggreg	CBFb-RUNX1 inh	ALDH1A1 inh	HTT ATP protect	HPGD block	PNC inhibitor
COc1ccc(/C=N/n2c(C)nc3sc(C)c(C)c3c2=O)cc1	-2%[9.22 µM]	-4%	3%	0%[10 µM]	nt	nt
COc1ccc(C2CC(c3ccccc3)n3nnnc3N2)cc1 (configuration not stated)	17%[9.22 µM]	1%	?	5%	-7%	-111*
O=C(O)CC1NC(=S)N(c2ccccc2)C1=O (configuration not stated)	-14%	7%	5%	8%[10 µM]	-12%	7
CN(C(=O)COc1cc(=O)n(C)c2ccccc12)c1ccc(Br)cc1	-7%	9%	22µM*	-15%	-10%	-22
Cc1ccnc(N2CCC(C(=O)Nc3ccc4c(c3)OCCO4)CC2)n1	6%[9.22 µM]	2%	-13%	-3%[10 µM]	nt	nt
CCOC(=O)c1sc(NC(=O)c2cccc(S(=O)(=O)N(CC)CC)c2)cc1C	5%	3%	12%	-9%	11%	-8
O=C(O)CCc1ccc(-c2cccs2)n1-c1ccc(C(=O)O)cc1	8%	-12%	13µM*	-3%	-11%	-4
CCc1ccc(N2C(=O)CN(Cc3cccs3)C2=S)cc1	-14%	2%	0%	13%	nt	nt
CCOC(=O)c1c(NC(=O)C2=C(C)NC(=S)NC2c2ccc(F)cc2)sc(C)c1C (configuration not stated)	nt	2%	14µM*	nt	?	-29
Cc1c(C(=O)N2CCCCC2)sc(NC(=O)C2CC2)c1C#N	16%	-4%	-6%	-4%	14µM*	25
CC(c1ccccc1)n1cc(C(=O)NCC2CCCO2)nn1 (configuration not stated)	18%	-2%	0%	-11%[10 µM]	-12%	-100*
CO[C@@H]1COC(=O)[C@H](C)NC(=O)[C@@H](C)COC(=O)[C@H](C)NC(=O)C/C=C\[C@H]1C	nt	23%[13.1 µM]	8%[13.5 µM]	-4%[10 µM]	nt	nt
CCOC(=O)C1CCCN(C(=O)c2ccc(OC)c([N+](=O)[O-])c2)C1 (configuration not stated)	-5%	1%	4.5µM*	-1%[10 µM]	-5%	-95*
O=C(c1ccc(-c2nnc(Nc3cccc(Cl)c3)c3ccccc23)cc1)N1C[C@H]2C[C@H](C1)c1cccc(=O)n1C2	?	-10%	-1%	-78%	?	-21
COc1ccccc1C(=O)NCc1ccncc1	-12%	-9%	13%	-4%[0.074 µM]	-4%	?
COc1ccnc(N=CNOCc2cccc(C(F)(F)F)c2)c1C#N	19%	19%	?	-36%	nt	nt
COc1ccc(Cc2noc(CN3CCN(c4ccc(Cl)cn4)CC3)n2)cc1OC	nt	1%	-1%	nt	nt	nt
Cc1[nH]c2ccccc2c1C(=O)CSc1nc2ccccc2c(=O)n1-c1ccccc1F	?	2%	0.56µM*	-21%	nt	nt
CN(NC(=O)/C=C/C(=O)O)c1ncc(C(F)(F)F)cc1Cl	-2%	-7%	2.8µM*	-55%	nt	nt
COCCCNC(=O)C1CCN(S(=O)(=O)c2c(C)noc2/C=C\c2ccc(OC)cc2)CC1	-9%	4%	?	-43%	i	-109*
CCOc1ccc(C(=O)N(c2ccccn2)C2CCCCC2)cc1	16%	2%	2%	-36%	nt	nt
Cc1nc(C(F)(F)F)c(C(=O)N/N=C(\N)c2ccccn2)s1	22µM*	?	4%	-164%	nt	nt
CC(=O)C[C@H](c1ccc([N+](=O)[O-])cc1)c1c(O)c2ccccc2oc1=O	9%[20.6 µM]	24%[21.7 µM]	11%[20.9 µM]	-39%[17.1 µM]	-11%	nt

Source: PubChem (National Center for Advancing Translational Sciences (NCATS))
